# Bioassay records: PubChem BioAssay, National Center for Advancing Translational Sciences (NCATS)
# Hits are enriched below; roughly 8.9% of the tested compounds scored in any of these assays.
# DRD3 agonist: agonists of human D3 dopamine receptor. max activation, %. 0.58% of 410,000 active. AID 652048. D3R DiscoveRx beta-arrestin cells, luminescence, 90 min; in the data active = max activation above about 30%
# Target sequence (P35462 whole entry, looked up): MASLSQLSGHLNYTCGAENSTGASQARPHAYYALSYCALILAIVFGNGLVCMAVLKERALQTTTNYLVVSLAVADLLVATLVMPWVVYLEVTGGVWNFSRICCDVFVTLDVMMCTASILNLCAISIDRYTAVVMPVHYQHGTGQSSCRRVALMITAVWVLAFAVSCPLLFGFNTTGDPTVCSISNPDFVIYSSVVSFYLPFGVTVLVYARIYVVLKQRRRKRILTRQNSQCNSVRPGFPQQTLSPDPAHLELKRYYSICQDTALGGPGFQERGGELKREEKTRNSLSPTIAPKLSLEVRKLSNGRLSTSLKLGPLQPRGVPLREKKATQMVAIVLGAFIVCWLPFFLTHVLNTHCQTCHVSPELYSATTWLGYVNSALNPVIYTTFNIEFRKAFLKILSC
#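 Agonist-mode cell screen: cells plated at 1500/well and incubated overnight at 37 °C, then exposed to library compounds for 90 min at 37 °C. Detection reagent was added for 30–60 min at room temperature, and luminescence was read.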
# SW480 rerep: induces DNA re-replication in SW480 colon adenocarcinoma cells; 1.8% of 340,000 active; SW480 DNA re-replication, Hoechst DNA content imaging, 48 h; AID 624297; Potency, µM (titrated, usually from 46.1 µM), usual class: activators; also: nearly all actives have a fitted effect of over 55% in size
#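 Hoechst fluorescence of nuclei (405 nm excitation, 500-530 nm emission) measured by plate-scanning imager after 48 hr compound exposure at 37 C; re-replication scored as increased number of nuclei with elevated intensity.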
# KB-V1 MDR tox: KB-V1 MDR subline cytotoxicity; KB-V1 MDR cells viability, CellTiter-Glo, 72 h; Potency, µM (highest dose often 46.1 µM), most hits filed as cytotoxic; 3.4% of 400,000 active; also: nearly all actives have a fitted effect of over 60% in size
#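 qHTS viability screen in drug-selected KB-V1 MDR cells: 72 h compound treatment at 37 degrees C, ATP luminescence end point.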
# DRD3 antagonist: antagonists of human D3 dopamine receptor; P35462; D3R cells, DiscoveRx beta-arrestin luminescence, antagonist mode; active compounds read low; max response, negative = inhibition, %; 2.5% of 360,000 active; AID 652054; in the data active = max response below about -50%; inconclusive = no clear call, values can overlap the other calls
#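 Cells plated overnight at 1500 cells/well, then exposed to library compounds with dopamine controls for 90 minutes at 37 degrees C. DiscoveRx reagent added for 30–60 minutes at room temperature; luminescence read, quantitative HTS format.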
# KB-3-1 tox: KB-3-1 parental cell cytotoxicity | KB-3-1 viability, CellTiter-Glo ATP luminescence, 72 h | 1.4% of 400,000 active | Potency, µM (highest dose often 46.1 µM), most hits filed as cytotoxic; also: nearly all actives have a fitted effect of over 60% in size
#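 Cells are dispensed, compounds pinned in, plates held at 37 °C for 72 h, then CellTiter-Glo is added and luminescence read after 10 minutes. Cell line: parental KB-3-1 in phenol-red-free DMEM, 10% FBS.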
# MCF10A rerep: induces DNA re-replication in MCF 10a normal breast cells; Potency, µM (titrated, usually from 46.1 µM), actives largely listed as activators; AID 624296; 2.9% of 350,000 active; MCF 10A DNA re-replication, Hoechst nuclear intensity, 48 h; also: nearly all actives have a fitted effect of over 50% in size
# Hits are given with their value; – = inactive; ? = inconclusive; · = no result shown; ! = repeats disagree; [ ] = another dose, or the depositor's remark. Unless noted, calls follow the shape of the dose curve; as a rule, active = well fitted curve in the direction sought with a large enough effect; inconclusive = small, poorly fitted or top-dose-only effect, or another doubt; inactive = no such curve, though single readings can be large; an effect the other way counts as inactive or inconclusive.
SMILES,DRD3 agonist,SW480 rerep,KB-V1 MDR tox,DRD3 antagonist,KB-3-1 tox,MCF10A rerep
CCOC(=O)C1=C(C)N(c2ccccc2)C(=O)NC1c1cccc([N+](=O)[O-])c1 (stereo not drawn),–,–,21µM,–,–,?
O=C(Nc1ccc(N2CCOCC2)cc1)c1cccc2ccccc12,–,9.2µM,?,–,?,–
Cc1cccc(OC(C)C(=O)N2CCC(c3nc4ccccc4o3)CC2)c1C (stereo not drawn),–,·,·,·,·,·
O=C1c2ccccc2NC(c2ccc(-c3cccc([N+](=O)[O-])c3)o2)N1O (stereo not drawn),–,–,2.3µM,–,?,–
CCCc1c(C)[nH]c2ccc(C(=O)O)cc2c1=S,–,–,–,–,–,–
COCCn1c(SCC(=O)N2CCCC2=O)nnc1-c1ccncc1,–,·,–,–,–,·
Cc1cccc(NC(=O)c2cc(S(=O)(=O)NCCc3ccccc3)ccc2F)c1C,–,·,·,·,·,·
CCCCN=Cc1c(C)[nH]n(-c2ccccc2)c1=S,–,–,–,–,–,–
CCCSc1ncc(Cl)c(C(=O)Nc2sc(C(C)=O)c(C)c2C(=O)OCC)n1,–,·,·,·,·,·
Cc1c(C(=O)Nc2ccc(F)cc2F)nnn1-c1ccccc1Br,–,·,–,·,–,·
O=c1c(-c2nc3ccccc3s2)cccn1Cc1ccc(Cl)cc1,56,?,–,–,–,3.3µM
COc1ccccc1N(CC(=O)Nc1ccccc1F)S(C)(=O)=O,–,·,–,·,–,·
CC1CCN(CCCNC(=O)c2n[nH]c(=O)c3ccccc23)CC1,–,–,–,-62,–,–
CCSC1=N/C(=C\c2cccnc2)C(=O)N1c1ccccc1,–,?,18µM,–,–,?
Cc1cc(O)c(N=Cc2cc3c(cc2[N+](=O)[O-])OCO3)cc1C,–,?,–,–,–,16µM
Oc1ccc(C[C@H]2CNC(=S)N2CC2CCCN2C[C@H](Cc2ccc(O)cc2)N2C[C@H](Cc3ccccc3)N(CC3CCCCC3)C2=S)cc1 (stereo partly drawn),–,–,–,-63.8,–,?
Cc1cc(C(=O)Nc2ccccn2)no1,33,–,–,–,–,–
COc1ccccc1NS(=O)(=O)c1cc(C(=O)NCC(c2cccs2)N2CCOCC2)ccc1C (stereo not drawn),–,–,–,–,–,–
CN1CCN(c2ccc(NC(=S)NC(=O)c3cccc4c(Cl)cccc34)cc2)CC1,–,21µM,–,–,–,?
COc1ccccc1CN(C)CC(=O)Nc1ccc(Cl)cc1F,–,–,–,–,–,1.2µM
COc1cc(/C=C2/CC/C(=C/c3ccc(O)c(OC)c3)C2=O)ccc1O,–,–,?,–,?,?
O=C1c2cccc3cccc(c23)C(=O)N1CC1CCN(CC(O)COc2ccc3ccccc3c2)CC1 (stereo not drawn),–,?,–,?,?,?
COc1ccc(-c2nnn(CC(=O)N(Cc3ccc(F)cc3)C(C(=O)NC3CCCC3)c3ccc(F)cc3)n2)cc1 (stereo not drawn),–,–,?,-60,–,?
O=C(NCCO)c1ccc(Oc2ccc(C(F)(F)F)cc2[N+](=O)[O-])cc1,–,–,–,–,–,–
COc1cc(C2C(C(=O)c3cccs3)=C(O)C(=O)N2c2cc(C)on2)ccc1O (stereo not drawn),–,–,–,–,–,–
SMILES,DRD3 agonist,SW480 rerep,KB-V1 MDR tox,DRD3 antagonist,KB-3-1 tox,MCF10A rerep
CCOC(=O)n1c(=O)oc2cc(S(=O)(=O)N3CCCCC3)ccc21,–,–,23µM,–,–,?
c1ccc2c(c1)nnn2-c1ncnc2sc3c(c12)CCCC3,–,–,16µM,–,–,–
Cc1ccc(C(NC(=O)N2CCCCC2)=C(Cl)Cl)cc1F,–,6.5µM,–,?,–,16µM
CC(=O)Nc1cc([N+](=O)[O-])ccc1OCc1ccccc1,–,–,18.4µM,–,–,–
Cc1c(C(=O)N2CCC(C(=O)Nc3ccc(F)c(Cl)c3)CC2)sc2nc[nH]c(=O)c12,–,·,·,·,·,·
COC(=O)[C@@]12C[C@@H](CC(=O)N3CCN(C(=O)c4ccco4)CC3)C(=O)N(Cc3cccc4ccccc34)C1=CCC(C)(C)C2,–,·,23µM,?,?,·
Cc1cccnc1CN1CCN(C(=O)c2cc(COc3ccc4ncccc4c3)on2)CC1,–,–,6.5µM,–,?,?
Nc1c(C(=O)N2CCCCC2)sc(=S)n1-c1ccccc1,–,–,18.4µM,–,–,?
CC(C)(C)NC(=O)CN1CCC(O)(c2ccc3c(c2)OCO3)CC1,–,–,–,–,–,–
Cc1c(C(=O)NCc2ccccc2)sc2nc3n(c(=O)c12)CCC3,–,·,–,·,–,·
CCCN1CCN(C(=O)Nc2ccc(OCC)cc2)CC1,–,–,–,–,–,–
CC1(C(=O)NCc2cccs2)Cc2c(-c3ccc4c(c3)OCO4)ccnc2O1 (stereo not drawn),–,·,?,–,5.2µM,·
CCN(CC)CCCNC(=O)c1cc2c(-c3ccc(Cl)cc3)nn(C)c2s1,–,?,?,?,?,–
COCCCNC(=O)CCCn1c(=O)c2cccn2c2ccccc21,–,·,·,·,·,·
O=C1C=C(NC2=CC3OC(c4ccccc4)OCC3OC2=O)CCC1 (stereo not drawn),–,?,?,-72,?,?
CC1(C(=O)Nc2ccc3ccccc3c2)CCC(=O)N1CCc1c[nH]c2ccccc12 (stereo not drawn),–,·,–,–,–,·
Cc1ccc(C(=O)c2cc(O)c(O)c([N+](=O)[O-])c2)cc1,–,·,·,·,·,·
CCN(CC)S(=O)(=O)c1ccc(NC(=O)c2nn(C)c3c2CSc2ccccc2-3)cc1,–,·,·,·,·,·
CC(=O)c1ccc(Oc2ncnc(N)c2[N+](=O)[O-])cc1,–,–,?,?,?,4.1µM
CN(C)P(=O)(Nc1cccc2ccccc12)Nc1cccc2ccccc12,–,–,12µM,–,–,–
CCc1cccc(C)c1NC(=O)c1ccc(CN2CCc3ccccc3C2)cc1,–,–,?,-72,–,–
Cc1ccc(CSc2nc(N)cc(N)n2)cc1,–,–,–,–,–,–
Clc1ccc2c(c1)C(N1CCNCC1)Cc1ccccc1S2 (stereo not drawn),–,?,21µM,-56,?,?
Cc1cccn2c(=O)c3cc(C(=O)NC4CCCC4)c(=N)n(CCc4ccccc4)c3nc12,–,4.61µM,?,–,–,2.59µM
CCOC(=O)c1c(NC(=S)N2CCN(C)CC2)sc(C)c1-c1ccccc1,–,?,–,–,–,26µM
Cc1oc(C)c2c(=O)cc(-c3ccc4c(c3)OCO4)cc(OC(=O)c3ccccc3Br)c12,–,·,–,·,–,·
COc1ccc(OCc2cc(C(=O)NC(C)Cc3cccnc3)no2)c(Cl)c1 (stereo not drawn),–,8.2µM,?,–,–,–
